Measured values reported in PubChem BioAssay.

assay: reducers of endogenous Her2 protein level, primary screen, SKBR3 breast tumor cells, AlphaScreen, ATP viability (AID 461); conditions: 18-24 h, measured here: SKBR3 viability, ATP luminescence, at 10 µM;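 further: percent of carrier control wells set as 100% viability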

Row | SMILES | viability [%]
1 | Cn1c(=O)[nH]c(=O)c2c1nc(N1CCNCC1)n2CCOc1ccccc1 | 79.5
2 | CCOC(=O)c1cc2n(n1)C(C(F)(F)C(F)(F)F)CC(C)N2 (stereo not given) | 92
3 | Cc1ccccc1-n1c(=O)c2ccccc2n2nnnc12 | 80
4 | Cc1cccc(N2C(=O)CC(N3CCN(C(=O)c4ccccc4)CC3)C2=O)c1 (stereo not given) | 114
5 | CC(C)Cn1c(=O)c(C2=NS(=O)(=O)c3ccccc3N2)c(O)c2ccccc21 | 118
6 | c1ccc(CNc2ncnc3ccccc23)cc1 | 86
7 | O=S1(=O)N=C(Nc2nc3c(s2)CCCC3)c2ccccc21 | 82
8 | CCCn1c2ccccc2c2nnc(SCC(=O)Nc3ncccn3)nc21 | 105
9 | COc1cc(OC)cc(C(=O)N2c3ccc(F)cc3CCC2C)c1 (stereo not given) | 94.5
10 | CCOC(=O)C(CCc1nnc(N)s1)C(=O)OCC | 87.5
11 | CCOC(=O)N1CCN(c2c(NCCCOC(C)C)c(=O)c2=O)CC1 | 97.5
12 | CN(C)S(=O)(=O)Nc1ccc(Br)cc1F | 108
13 | CC(=O)Nc1c(C(=O)C2CC2)oc2ccccc12 | 102
14 | O=C(COC(=O)c1cc(-c2ccco2)nc2ccccc12)NCc1ccc2c(c1)OCO2 | 97
15 | CCC(=O)c1ccc(OCCN2CCOCC2)cc1 | 99.5
16 | Cc1cc(=O)oc2cc(OCC(=O)OCc3nnc(-c4ccccc4)o3)ccc12 | 106
17 | Nn1c(SCC(=O)NC2CCCCC2)nnc1C1CC1 | 102
18 | CCN(C(=O)Cc1c(C(=O)O)[nH]c2ccccc12)c1cc(OC)ccc1OC | 112
19 | O=C(NCc1ccco1)c1cnc2n(c1=O)CCS2 | 101
20 | O=C1CN(C(=O)COC(=O)c2ccccc2NC(=O)c2ccco2)c2ccccc2N1 | 94

Row | SMILES | viability [%]
21 | CC(=O)Nc1ccc(S(=O)(=O)n2nc(C)cc2C)cc1 | 105
22 | CCOC(=O)CSc1nnc(Cn2nnc(-c3ccccc3)n2)n1CC | 95.5
23 | O=C(Nc1ccccc1C(=O)N1CCCCCC1)c1cccc(S(=O)(=O)N2CCOCC2)c1 | 95.5
24 | Cc1ccc(-c2cc(C(=O)NCc3ccc4c(c3)OCO4)no2)cc1 | 96
25 | CCOC(=O)c1cc(C)sc1N1C(=O)C2C3C=CC(C3)C2C1=O (stereo not given) | 132
26 | Cc1ccc(-c2nc(CS(=O)CC(=O)NCCN(CC(C)C)CC(C)C)c(C)o2)cc1 (stereo not given) | 81
27 | CCN(CC)S(=O)(=O)N1CCC(C(=O)NC2CCCc3ccccc32)CC1 (stereo not given) | 78
28 | COc1ccc(OC)c(Nc2cc(-c3ccccc3)nc(N)n2)c1 | 72
29 | O=c1ccc(S(=O)(=O)N2CCC(Cc3ccccc3)CC2)c[nH]1 | 86
30 | CN(C)S(=O)(=O)c1ccc(Oc2ccc(S(=O)(=O)N(C)C)cc2)cc1 | 80.5
31 | COc1ccc2c(c1OC)C(=O)OC2C1c2c(cc3c(c2OC)OCO3)CCN1C (stereo not given) | 89
32 | c1ccc(-c2cn3c4c(sc3n2)CCCC4)cc1 | 89
33 | Oc1ccc2[nH]cnc2c1CN1CCCCC1 | 113
34 | CCCCOc1cc(=O)[nH]c(=O)[nH]1 | 108
35 | COc1cc(-c2nn3c(-c4cccnc4)nnc3s2)cc(OC)c1OC | 101
36 | CCS(=O)(=O)Nc1ccc(C(=O)CC2(O)C(=O)Nc3ccccc32)cc1 (stereo not given) | 105
37 | Cn1c(=O)c2[nH]c(NCC3CCCO3)nc2n(-c2ccccc2)c1=O (stereo not given) | 94.5
38 | Cc1cccc(OCCCC(=O)O)c1 | 101
39 | Cc1cccc2cc(CN(CC3CCCO3)C(=O)c3cnccn3)c(=O)[nH]c12 (stereo not given) | 116
40 | COCCCNC(=O)C(Cc1ccccc1)NS(=O)(=O)c1ccc2c(c1)c(=O)n(C)c(=O)n2C (stereo not given) | 101
